Source: PubChem BioAssay
Rows were chosen to be rich in hits. Some 3.7% of all compounds tested hit in one or more screens of this group.
ANO1 block – blocks the mouse calcium-activated chloride channel TMEM16A | HEK293 TMEM16A/YFP iodide influx fluorescence, ionomycin | normalized B-score (activity score, 25-100; higher = stronger inhibition) at 10 µM | 310,000 tested, 1.2% active;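 active = ratio plate-corrected score three or more library SD toward inhibition, starting fluorescence score within five deviations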;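 note: score derived from kinetic fluorescence span divided by baseline fluorescence per well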
CHT block – inhibitors of human choline transporter CHT; CHT-expressing cells, membrane potential dye, choline response; active compounds read low; 310,000 tested, 0.86% active; B-score at 10 µM; Q9GZV3;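 active = B-score over 3 SD under the library average, and starting fluorescence ratio not unusually high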;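 note: choline stimulus applied at its EC90 after an EC20 pre-addition; B-score computed on integrated fluorescence ratio after choline addition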
GPR7 antag – blocks human GPR7 receptor signaling; P48145; GPR7-expressing cells, fluorescence antagonist assay; inhibition, % at 4.4 µM; 290,000 tested, 1.1% active; AID 1861; in the data active = inhibition above about 16%, passing the limit was not always enough;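 note: cells stimulated with the agonist NPW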
Target sequence (P48145 whole entry, looked up): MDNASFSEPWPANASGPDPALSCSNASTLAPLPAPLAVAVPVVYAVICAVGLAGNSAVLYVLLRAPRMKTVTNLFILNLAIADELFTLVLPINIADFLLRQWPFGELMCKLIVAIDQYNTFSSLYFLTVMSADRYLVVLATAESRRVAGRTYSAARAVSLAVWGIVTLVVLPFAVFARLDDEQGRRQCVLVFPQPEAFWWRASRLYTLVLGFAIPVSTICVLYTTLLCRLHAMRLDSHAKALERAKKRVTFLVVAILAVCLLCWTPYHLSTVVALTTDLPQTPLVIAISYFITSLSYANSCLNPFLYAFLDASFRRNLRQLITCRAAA
TMEM16A act – activators or potentiators of mouse TMEM16A chloride channel; B-score at 10 µM; HEK293 TMEM16A/YFP-H148Q/I152L, iodide quench fluorescence; active compounds read low; Q8BHY3; AID 623877; 340,000 tested, 0.3% active;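 active = fluorescence-ratio B-score plate-corrected deviation score at least 3 library SD below zero, with starting fluorescence score within 5 deviations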;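 note: channel opened by trigger with iodide after compound preincubation; score built on the fluorescence ratio of max minus min over baseline; more negative score means more quench and so TMEM16A activation or potentiation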
CHT allo act – allosterically activates the human high affinity choline transporter. CHT-expressing cells, membrane potential dye, choline EC20; active compounds read high; LV-AA mutant CHT in HEK293 cells. B-score at 10 µM. Q9GZV3. 310,000 tested, 0.49% active;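 active = initial fluorescence not abnormally high and integrated response B-score, plate-corrected, over 3 SD above library mean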
Kir21 inh – Kir2.1 (mouse) channel inhibition; P35561; HEK293-Kir2.1, FluxOR thallium flux fluorescence; active compounds read low; B-score at 10 µM; 310,000 tested, 0.85% active;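 active = fluorescence ratio B-score at or below minus 3 SD of library scores, with starting-brightness B-score within 2 SD, cut at about -4.2 in these data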;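 note: channel flux triggered by added potassium and thallium sulfate stimulus; B-score of peak minus minimum fluorescence over baseline after thallium stimulus; more negative B-score means stronger Kir2.1 block with less thallium influx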
CHT activ conf – confirmation of human choline transporter (CHT) activators | CHT-expressing cells, membrane potential dye fluorescence (FDSS); % of choline EC20–EC90 response window; HEK293 expressing CHT LV-AA mutant; choline added at its EC20 | shares compounds with CHT allo act | 2,500 tested, 91% active | activation, % at 10 µM | AID 504833;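 active = primary screen active, with duplicate mean activation above negative control mean plus 3 SD, cut at about 11% in these data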
HEK293 MP dye – CHT activator counter-screen hit in parental HEK293 cells. ratio readout change at 10 µM, hits read low. shares compounds with CHT allo act. 2,500 tested, 62% active. membrane potential dye fluorescence (FDSS); measured after EC20 choline addition;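 active = duplicate-averaged ratio beyond 3 SD from buffer wells, up or down, though filed actives are nearly all decreases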
Of the large screens only hits and unclear results are named; the others gave an inactive call (follow-up assays come after a bar, where shown).

CNCCC(Oc1ccc(C(F)(F)F)cc1)c1ccccc1 (stereo unspecified)	none
COc1ccc(-c2cn3ccccc3n2)cc1OC	none | CHT activ conf 21 | HEK293 MP dye -38
Cc1csc2c(NCCCN3CCOCC3)ncnc12	none | CHT activ conf 41 | HEK293 MP dye -38
Cc1ccc(C(=O)N/N=C\c2ccccn2)cn1	none | CHT activ conf 39.8 | HEK293 MP dye -37.7
COc1ccc(-n2c(O)cnc2Nc2nc(C)cc(C)n2)cc1OC	CHT allo act 7.17 | CHT activ conf 27.8 | HEK293 MP dye -47.6
CCOC(=O)c1c(C)[nH]c(C)c1S(=O)(=O)N(C)CC(=O)Nc1ccccc1F	none
Cc1noc(C)c1CSc1nc2ccccc2c(=O)n1-c1ccc(F)cc1F	CHT allo act 11 | CHT activ conf inactive | HEK293 MP dye inactive
C[C@H](CO)N1C[C@H](C)[C@@H](CN(C)S(C)(=O)=O)Oc2c(NC(=O)C3CC3)cccc2C1=O	none (no result: ANO1 block, CHT block, GPR7 antag, CHT allo act, Kir21 inh)
Cc1ccc(Cn2c(=N)c(C(=O)NC3CCCCC3)cc3c(=O)n4ccccc4nc32)cc1	none
Cc1ccc(-c2c(C(=O)N(C)Cc3ccccc3)oc(=O)c3ccccc23)cc1	GPR7 antag 19.5 | CHT activ conf 32.5 | HEK293 MP dye inactive
CC(C)N(Cc1ccccc1)S(=O)(=O)c1ccc2c(c1)NC(=O)CO2	none
O=C(NCCC(=O)N1CCN(S(=O)(=O)c2ccccc2Cl)CC1)Nc1ccccc1	none (no result: ANO1 block, CHT block, GPR7 antag, CHT allo act, Kir21 inh)
Cc1cc(N2CCN(C3CCCC3)CC2)n2c(nc3ccccc32)c1C#N	CHT allo act 7.06 | CHT activ conf inactive | HEK293 MP dye inactive
COc1ccc(C(CNC(=O)CSc2ccc(Br)cc2C)N2CCOCC2)cc1 (stereo unspecified)	none (no result: GPR7 antag) | CHT activ conf inactive | HEK293 MP dye inactive
Cn1c(=O)n(C)c2cc([N+](=O)[O-])c(N3CCN(CCO)CC3)cc21	CHT allo act 9.31 | CHT activ conf 52.9 | HEK293 MP dye -69.7
COc1cc(OC)c(-c2nc3cnccc3n2C)cc1OC	CHT allo act 6.59 | CHT activ conf 54.6 | HEK293 MP dye -53.3
Cc1ccc(NC(=O)CSc2ccc3nnc(-c4cccnc4)n3n2)cc1	none
Cc1ccccc1OCC(=O)NCC(=O)OCc1ccc(Br)cc1	none
CN(C(=O)CCS(=O)(=O)c1ccc2c(c1)oc(=O)n2C)C1CCCCC1	none
Cc1nn(-c2ccccc2)c(Cl)c1C(=O)NCC(=O)O	none
Oc1ccc(/C=N/Nc2cc(N3CCOCC3)nc(N3CCOCC3)n2)cc1O	CHT allo act 7.1 | CHT activ conf 47 | HEK293 MP dye -62
COc1cc(-c2nc3cccc(C)n3c2NCC2CCCO2)ccc1O (stereo unspecified)	CHT allo act 6.7 | CHT activ conf 36 | HEK293 MP dye -40
CN(Cc1cccc2ccccc12)C(=O)c1cc(COc2c(F)cccc2F)on1	none | CHT activ conf 40.1 | HEK293 MP dye inactive
COc1ccccc1NC(=O)CC(c1ccc(F)cc1)c1ccco1 (stereo unspecified)	none | CHT activ conf 23.7 | HEK293 MP dye inactive
CCN(CC)C(=O)CCCc1c[nH]c2ccccc12	none
COc1ccc(N2CCN(CC(=O)N3c4ccccc4CC3C)CC2)cc1 (stereo unspecified)	none
OC1Cc2ccccc2C1Nc1cccc(C(F)(F)F)c1 (stereo unspecified)	none (no result: ANO1 block, CHT block, GPR7 antag, CHT allo act, Kir21 inh)
CC(C)[C@H](NC(=O)c1ccc(Cl)cc1Cl)C(=O)NNC(=O)c1ccco1	none (no result: ANO1 block, CHT block, GPR7 antag, CHT allo act, Kir21 inh)
Fc1ccc(C(CCNCc2ccccn2)c2ccc(Cl)cc2)cc1 (stereo unspecified)	Kir21 inh -6.4 | CHT activ conf 16 | HEK293 MP dye inactive
COc1ccccc1NS(=O)(=O)c1cc(N2Cc3ccccc3C2=N)ccc1N1CCOCC1	none | CHT activ conf 37 | HEK293 MP dye -45
CN(C)C(/C=C/Nc1ccc(Br)cc1)=C(C#N)C#N	CHT allo act 7.3 | CHT activ conf 20 | HEK293 MP dye -50
NC(=O)CN1CCN(CCN2C(=O)c3cccc4cccc(c34)C2=O)CC1	none | CHT activ conf 43 | HEK293 MP dye -33
COC(=O)C1CCN(C(=O)CN2C(=O)NC3(CCC(C)CC3)C2=O)CC1 (stereo unspecified)	none (no result: ANO1 block, CHT block, GPR7 antag, CHT allo act, Kir21 inh)
O=C1CCC(c2ccc(-n3ccnc3)cc2)=NN1	CHT allo act 7.33 (no result: GPR7 antag) | CHT activ conf 23.2 | HEK293 MP dye -28.2
CCOC(=O)c1nc2cc3n(c(CC(C)C)c-2c1C)CC(C)=C3C	none | CHT activ conf 44 | HEK293 MP dye -40
C[C@@H](OC(=O)N1CCCCC1)[C@H]1O[C@]2(C)CCCC[C@H]1O2	none (no result: ANO1 block, CHT block, GPR7 antag, CHT allo act, Kir21 inh)
CN(Cc1cccnc1)C(=O)c1cc(COc2ccc3c(c2)CCCC3)on1	none | CHT activ conf inactive | HEK293 MP dye inactive
Cc1ccc(-c2nnc3ccc(SCC(=O)Nc4cc(C)on4)nn23)cc1	none
COc1cc(NC(=O)CN2C(=O)C(c3ccccc3)=NC23CCCCCC3)cc(OC)c1	CHT allo act 7.6 | CHT activ conf inactive | HEK293 MP dye inactive
CCC(CC)c1ncc[nH]1	none
CCOC(=O)c1ccc(N2CCOCC2)c(NS(=O)(=O)c2ccc(F)cc2)c1	none
CCC(C)(C)C1CCc2nc3ccccc3c(C(=O)OC(C)C(=O)Nc3c(C)n(C)n(-c4ccccc4)c3=O)c2C1 (stereo unspecified)	CHT allo act 11 | CHT activ conf 32 | HEK293 MP dye inactive
CC1(C(=O)Nc2ccc3c(c2)OCO3)CC1(Cl)Cl (stereo unspecified)	none
CCOC(=O)C1(CC2CCCCO2)CCN(Cc2cc(F)ccc2-n2cccn2)CC1 (stereo unspecified)	CHT allo act 9.4 | CHT activ conf 49 | HEK293 MP dye inactive
CC(=O)c1cnc(Nc2nc(C)c3ccccc3n2)nc1C	none (no result: TMEM16A act) | CHT activ conf 44 | HEK293 MP dye -45
Cc1ccc(Cl)cc1N1CCN(S(=O)(=O)c2ccc3c(c2)CC(=O)N3C)CC1	none
COc1ccc(-n2nc3c(c2NC(=O)C(C)Oc2ccccc2)CS(=O)C3)cc1 (stereo unspecified)	none
O=S(=O)(NCCSCc1ccc(Cl)cc1Cl)c1ccc2c(c1)OCCO2	none
Cc1ccc(CN2CCSc3ccc(C(=O)NCc4cccnc4)cc32)cc1	CHT allo act 6.9 | CHT activ conf 29 | HEK293 MP dye inactive
